Source: PubChem BioAssay AID1159580 (chemical genetic matrix, 2015)
“And” between values parts separate entries of the source, which are not always exact repeats. Identical values can stand only once. Screen size: about 5,500 compounds; about 2,000 (36%) were called active. Another 18% or so got no clear call; they are omitted. No stated cut-off is given here; in the data, active means normalized growth mostly below about 0.91 (no sharp cut-off); inconclusive means no clear call, values can overlap the other calls; inactive means mostly above about 0.92. The list shows a part of the results.

Experiment: chemical genetic growth profiling, strain panel (AID 1159580);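 further: tested at 20 µM; growth read once vehicle control cultures reached saturation at 30 °C; 1 = growth at the plate median or of vehicle wells; lower values mean less growth of the strain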
Conditions: growth OD

Measured: normalized growth

OC(CCN1CCCCC1)(c1ccccc1)C1CCCCC1 (stereo unspecified)
inactive: S. cerevisiae deletion strains, locus YJR075W, strain HOC1, active compounds read low 1.01 and 0.98 | S. cerevisiae deletion strains, locus YKL009W, strain mrt4, active compounds read low 0.999 | S. cerevisiae deletion strains, locus YKL068W, active compounds read low 0.997 | S. cerevisiae deletion strains, locus YKL085W, strain MDH1 (second series), active compounds read low 0.998 | S. cerevisiae deletion strains, locus YKL085W, strain MDH1, active compounds read low 0.998 | S. cerevisiae deletion strains, locus YKL160W, strain elf1, active compounds read low 0.96 | S. cerevisiae deletion strains, locus YKL190W, strain CNB1, active compounds read low 1.01 | S. cerevisiae deletion strains, locus YKR001C, strain vps1, active compounds read low 0.985 | S. cerevisiae deletion strains, locus YKR026C, strain gcn3, active compounds read low 0.971 | S. cerevisiae deletion strains, locus YKR091W, strain srl3, active compounds read low 0.978 | S. cerevisiae deletion strains, locus YLL001W, strain dnm1, active compounds read low 0.918 | S. cerevisiae deletion strains, locus YLL026W, active compounds read low 0.981 | S. cerevisiae deletion strains, locus YLL041C, strain sdh2, active compounds read low 0.975 | S. cerevisiae deletion strains, locus YLR027C, strain aat2, active compounds read low 0.954 | S. cerevisiae deletion strains, locus YLR039C, strain RIC1, active compounds read low 1.12 | S. cerevisiae deletion strains, locus YLR058C, strain SHM2, active compounds read low 1.01 | S. cerevisiae deletion strains, locus YLR102C, strain apc9, active compounds read low 0.995 | S. cerevisiae deletion strains, locus YLR113W, strain HOG1, active compounds read low 0.991 | S. cerevisiae deletion strains, locus YLR221C, strain rsa3, active compounds read low 1.01 | S. cerevisiae deletion strains, locus YLR258W, strain gsy2, active compounds read low 0.992 | S. cerevisiae deletion strains, locus YLR262C, strain YPT6 (second series), active compounds read low 0.989 | S. cerevisiae deletion strains, locus YLR262C, strain YPT6, active compounds read low 1.1 | S. cerevisiae deletion strains, locus YLR268W, strain sec22, active compounds read low 0.98 | S. cerevisiae deletion strains, locus YLR320W, strain mms22, active compounds read low 0.961 | S. cerevisiae deletion strains, locus YLR330W, strain CHS5, active compounds read low 1.01 | S. cerevisiae deletion strains, locus YLR342W, strain FKS1 (second series), active compounds read low 1 | S. cerevisiae deletion strains, locus YLR342W, strain FKS1, active compounds read low 0.959 | S. cerevisiae deletion strains, locus YLR357W, strain rsc2, active compounds read low 0.939 | S. cerevisiae deletion strains, locus YLR370C, strain arc18, active compounds read low 0.974 | S. cerevisiae deletion strains, locus YLR371W, strain rom2, active compounds read low 1 | S. cerevisiae deletion strains, locus YLR384C, strain iki3, active compounds read low 0.961 | S. cerevisiae deletion strains, locus YLR418C, strain cdc73, active compounds read low 0.966 | S. cerevisiae deletion strains, locus YML016C, strain PPZ1, active compounds read low 1.01 | S. cerevisiae deletion strains, locus YML032C, strain rad52, active compounds read low 0.986 | S. cerevisiae deletion strains, locus YML120C, strain ndi1, active compounds read low 0.97 | S. cerevisiae deletion strains, locus YML124C, strain tub3, active compounds read low 0.997 | S. cerevisiae deletion strains, locus YMR058W, strain fet3, active compounds read low 0.964 | S. cerevisiae deletion strains, locus YMR078C, strain ctf18, active compounds read low 0.998 | S. cerevisiae deletion strains, locus YMR125W, strain sto1, active compounds read low 0.977 | S. cerevisiae deletion strains, locus YMR129W, active compounds read low 0.98 | S. cerevisiae deletion strains, locus YMR205C, strain PFK2, active compounds read low 0.955 | S. cerevisiae deletion strains, locus YMR223W, strain ubp8, active compounds read low 1.01 | S. cerevisiae deletion strains, locus YMR231W, strain pep5, active compounds read low 0.973 | S. cerevisiae deletion strains, locus YMR263W, strain SAP30, active compounds read low 1.01 and 0.983 | S. cerevisiae deletion strains, locus YMR307W, strain GAS1, active compounds read low 1.01 and 0.985 | S. cerevisiae deletion strains, locus YNL067W, strain RPL9B, active compounds read low 1 | S. cerevisiae deletion strains, locus YNL071W, strain lat1, active compounds read low 0.98 | S. cerevisiae deletion strains, locus YNL128W, strain TEP1, active compounds read low 1.02 | S. cerevisiae deletion strains, locus YNL153C, strain GIM3, active compounds read low 1 | S. cerevisiae deletion strains, locus YNL175C, strain NOP13, active compounds read low 1.01 | S. cerevisiae deletion strains, locus YNL183C, strain NPR1, active compounds read low 0.935 | S. cerevisiae deletion strains, locus YNL197C, strain WHI3, active compounds read low 1.03 | S. cerevisiae deletion strains, locus YNL209W, strain ssb2, active compounds read low 0.993 | S. cerevisiae deletion strains, locus YNL224C, strain SQS1, active compounds read low 0.998 | S. cerevisiae deletion strains, locus YNL233W, strain BNI4, active compounds read low 0.998 | S. cerevisiae deletion strains, locus YNL248C, strain rpa49, active compounds read low 0.995 | S. cerevisiae deletion strains, locus YNL250W, strain rad50, active compounds read low 0.999 | S. cerevisiae deletion strains, locus YNL271C, strain bni1, active compounds read low 0.989 | S. cerevisiae deletion strains, locus YNL298W, strain CLA4, active compounds read low 1.02 | S. cerevisiae deletion strains, locus YNL307C, strain MCK1, active compounds read low 0.998 | S. cerevisiae deletion strains, locus YNL322C, strain KRE1 (second series), active compounds read low 0.976 | S. cerevisiae deletion strains, locus YNL322C, strain KRE1, active compounds read low 1.01 | S. cerevisiae deletion strains, locus YNR049C, strain mso1, active compounds read low 0.967 | S. cerevisiae deletion strains, locus YNR052C, strain pop2, active compounds read low 1 | S. cerevisiae deletion strains, locus YOL006C, strain TOP1, active compounds read low 0.951 | S. cerevisiae deletion strains, locus YOL012C, strain htz1 0.776 | S. cerevisiae deletion strains, locus YOL147C, strain pex11, active compounds read low 0.994 | S. cerevisiae deletion strains, locus YOR001W, strain rrp6, active compounds read low 0.949 | S. cerevisiae deletion strains, locus YOR061W, strain CKA2, active compounds read low 1.01 | S. cerevisiae deletion strains, locus YOR069W, strain VPS5, active compounds read low 1.01 | S. cerevisiae deletion strains, locus YOR070C, strain gyp1, active compounds read low 0.986 | S. cerevisiae deletion strains, locus YOR080W, strain dia2, active compounds read low 0.971 | S. cerevisiae deletion strains, locus YOR083W, strain WHI5 (second series), active compounds read low 0.994 | S. cerevisiae deletion strains, locus YOR083W, strain WHI5, active compounds read low 0.951 | S. cerevisiae deletion strains, locus YOR106W, strain vam3, active compounds read low 0.936 | S. cerevisiae deletion strains, locus YOR136W, strain idh2, active compounds read low 1 | S. cerevisiae deletion strains, locus YOR144C, strain elg1, active compounds read low 0.993 | S. cerevisiae deletion strains, locus YOR184W, strain ser1, active compounds read low 1.01 | S. cerevisiae deletion strains, locus YOR231W, strain MKK1, active compounds read low 0.984 | S. cerevisiae deletion strains, locus YOR265W, strain rbl2, active compounds read low 0.983 | S. cerevisiae deletion strains, locus YOR270C, strain vph1, active compounds read low 0.849 | S. cerevisiae deletion strains, locus YOR290C, strain snf2, active compounds read low 0.989 | S. cerevisiae deletion strains, locus YOR316C, strain cot1, active compounds read low 1 | S. cerevisiae deletion strains, locus YPL051W, strain arl3, active compounds read low 0.984 | S. cerevisiae deletion strains, locus YPL055C, strain LGE1, active compounds read low 1.03 and 0.971 | S. cerevisiae deletion strains, locus YPL078C, strain atp4, active compounds read low 0.931 | S. cerevisiae deletion strains, locus YPL106C, strain sse1, active compounds read low 1.01 | S. cerevisiae deletion strains, locus YPL240C, strain hsp82, active compounds read low 0.976 | S. cerevisiae deletion strains, locus YPL241C, strain CIN2, active compounds read low 1.01 | S. cerevisiae deletion strains, locus YPL256C, strain CLN2, active compounds read low 0.962 | S. cerevisiae deletion strains, locus YPR119W, strain clb2, active compounds read low 0.998 | S. cerevisiae deletion strains, locus YPR141C, strain kar3, active compounds read low 1.01 | S. cerevisiae deletion strains, locus YPR163C, strain tif3, active compounds read low 0.988 | S. cerevisiae deletion strains, locus YPR167C, strain met16, active compounds read low 0.998 | S. cerevisiae deletion strains, strain wtn01, active compounds read low 0.993 | S. cerevisiae strains, strain wild type, active compounds read low 1.01
